Compounds with a hit are over-represented: about 1.4% of the library has one in this group of screens.
BRCA1 expr up: activators of BRCA1 expression; MCF7-BRCA1-FFLuc reporter, luminescence, 48 h; response scale: scaled: vehicle 0%, 10 µM genistein 100%; Potency, µM (titrated, usually from 46.1 µM), for inactives: at the highest dose activation, most hits filed as activators; 380,000 compounds, 1.1% hits; AID 624202; also: potency is read from the fitted curve at half-maximal effect; nearly all actives have a fitted effect of over 80% in size
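Compounds are tested at multiple concentrations on MCF7 BRCA1-luciferase reporter cells seeded at 2000 per well; after 48 h, a single luminescence end-point is taken and curves fitted to the normalized data.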
IL-2 act: IL-2 activation; IL-2 activation reporter assay, cell-based qHTS; stimulated with anti-CD3/CD4/CD28 beads; in transgenic mouse T cells; 360,000 compounds, 0.065% hits; activation, % (series mostly up to about 46 µM); in the data active = activation above about 50%; inconclusive = mostly about 30% to 49%; also: 0% is about no effect
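EGFP and DsRed fluorescence is measured by plate cytometry in unstimulated transgenic mouse T cells exposed to compound for 60 minutes, then stimulated 18 hours at 37 degrees C with anti-CD3/anti-CD4 beads plus anti-CD28.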
BCR signal inh: chronic active BCR signaling inhibition; ABC-DLBCL IkBa-CBG/CBR reporter, luminescence ratio, 4 h; Potency, µM (doses to about 46.1 µM), without a hit: at the highest dose activity change, negative = inhibition, usual class: inhibitors; 340,000 compounds, 0.05% hits; AID 493014; active = well fitted inhibition curve with a large enough effect in the signal ratio, with a control signal flat, not every such curve was filed as active; inconclusive = small, poorly fitted or top-dose-only effect, or effect the other way, or a change in a side signal; the % refers to the signal ratio;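 also: potency is read from the fitted curve at half-maximal effect; plate controls were basal doxycycline-induced cells for no effect and cells given 10 µM MG132 for full effect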
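TMD8 human ABC-DLBCL cells with doxycycline-inducible IκBα–green luciferase fusion and unfused red luciferase, in 0.5% FBS medium; compounds up to 46 uM, 4 h at 37C. Green/red luminescence ratio, filter-overlap corrected, fitted to concentration-response curves.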
N370S GC: inhibits or activates N370S mutant glucocerebrosidase | P04062 | N370S GC spleen homogenate, 4MU-glucoside fluorescence | Potency, µM (series often up to 59.4 µM), for the others: at the highest dose activity change, negative = inhibition, usual class: inhibitors | 330,000 compounds, 0.092% hits | AID 2101;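 also: potency is read from the fitted curve at half-maximal effect; 0% = full enzyme activity and -100% = no enzyme basal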
a7 integrin act: integrin-mediated muscular dystrophy alleviation activation; alpha7betagal myoblasts, beta-gal FDG fluorescence, 48 h; Potency, µM (top dose mostly 38.3 µM), for the others: top-dose activation, usual class: activators; 350,000 compounds, 0.064% hits;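 also: potency is read from the fitted curve at half-maximal effect; 100% = response of the positive control SU9516; nearly all actives have a fitted effect of over 60% in size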
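Alpha7betagal+/- myoblasts (passage 13) were plated 16-24 hr, then exposed to compounds (1:260 dilution of DMSO stock) for 48 hours at 37C. After MPER lysis, β-galactosidase reporter activity was read as FDG fluorescence (ex 480/em 540) after 30 minutes.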
Nrf2 ARE act: activators of Nrf2 (ARE) signaling. AID 624171. Potency, µM (titrated, usually from 46.1 µM), for the others: top-dose activation, hits mostly activators. AREc32 ARE-luciferase reporter (MCF7-derived line), luminescence, 24 h. 410,000 compounds, 0.31% hits; also: potency is read from the fitted curve at half-maximal effect; % of control where 0% means no effect; nearly all actives have a fitted effect of over 65% in size
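For detection, Steady-Glo was added and plates sat 30 min at RT; before that, AREc32_Fluc cells grown overnight in OPTI-MEM/5% FBS had been treated with 23 nL compound for 24 hr at 37 deg C.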
Numbers without * were called inactive; ? = inconclusive; . = no result given; [ ] = remark or other dose. Unless noted, calls follow the shape of the dose curve; as a rule, active = well fitted curve in the direction sought with a large enough effect; inconclusive = small, poorly fitted or top-dose-only effect, or another doubt; inactive = no such curve, though single readings can be large; an effect the other way counts as inactive or inconclusive.

SMILES	BRCA1 expr up	IL-2 act	BCR signal inh	N370S GC	a7 integrin act	Nrf2 ARE act
CNc1ccc(-c2cc(OC)ccc2OC)cn1	8%	1	.	.	.	0%
O=C(O)c1cccc(COc2ccc(CO)cc2Cl)c1	-104%	1	?	-11%	-18%	-2%
C/C(=N\O)c1ccc2c3c([nH]c2c1)CCCC3	10µM*	0	0%	7%	10%	6%
CN(C)c1ccc(/C=C/c2ccnc3ccc(N)cc23)cc1	-38%	.	.	.	.	.
CCOC(=O)CC(=O)CSc1nc(CC)c(C)cc1C#N	-41%	-4	9%	10%	8%	2%
O=C(C[n+]1c(Cl)ccc2ccccc21)c1ccc2ccccc2c1	1%	.	.	.	.	.
CCN1C/C(=C/c2cccc([N+](=O)[O-])c2)C(=O)/C(=C/c2cccc([N+](=O)[O-])c2)C1	-101%	-1	?	2%	-66%	13µM*
COc1ccc(C(=O)Nc2cc3c4c(c2)CC(=O)N4CCC3)c(OC)c1	4µM*	-1	-5%	-2%	13%	5%
COc1cccc2ccc(/C=C/c3ccc4c(c3)OCO4)nc12	3.5µM*	.	.	.	.	.
COc1ccc(NC(=S)N(CCCN2CCOCC2)Cc2cn(C)c3ccccc23)cc1OC	-15%	1	-1%	?	-4%	3%
CC(C)(C)c1ccc(-n2ncc3c2CCCC3NC(=O)C2=NNC(=O)CC2)cc1 (centres undefined)	-31%	-4	-12%	-15%	-16%	1%
CCOc1ccc(NC(=O)c2nccnc2CO)cc1	5.6µM*	0	?	5%	-18%	0%
O=C(NC1CCCCC1)c1ccc(CS(=O)(=O)Cc2ccccc2F)o1	0%	0	?	8%	-12%	0%
CC1CCc2c(sc(NC(=O)C3=COCCO3)c2C(N)=O)C1 (centres undefined)	7.1µM*	1	3%	.	0%	5%
CSc1ccc(/C=C2\C=Cc3ccccc32)cc1	0%	.	.	.	.	.
Cc1c(C(=S)Nc2ccccc2)cnn1-c1ccccc1	7.9µM*	-4	?	-28%	15%	2%
CN(C)c1ccc(N=Nc2ccc(/C=C/c3ccnc4ccccc34)cc2)cc1	46%	.	.	.	.	.
CCc1ccc(NC(=O)Cn2cccc2)cc1	60%	1	-1%	-2%	8%	-1%
CCOC(=O)c1ccc(NC(=S)N2CCC(O)CC2)cc1	13µM*	-4	-2%	2%	7%	1%
NC(=O)c1ccccc1NC(=S)NC(=O)c1ccc(Br)o1	-36%	5	?	-9%	20%	14µM*
COc1ccc(OC)c(C(=O)COC(=O)c2ccc(C)o2)c1	-54%	1	-5%	23%	13%	13µM*
Cc1ccc(S(=O)(=O)N2CCC(c3nc(-c4cccs4)nc4ccccc34)CC2)cc1	5%	.	.	.	.	.
Cc1ccccc1Nc1nc2ccccc2s1	3.5µM*	-1	?	30%	-3%	18%
Cc1cccc(NC(=O)c2cc(NC(=O)c3ccco3)ccc2Cl)n1	20%	-3	23µM*	-6%	-1%	12%
Cc1cnc(NC(=O)CSc2nnc(-c3ccccc3)o2)s1	4µM*	1	?	2%	-17%	3%
c1ccc(CSc2nccc(-c3ccco3)n2)cc1	77%	0	.	.	21%	10µM*
C/C(=N\NC(=O)c1ccc(O)cc1)c1cccc(NC(=O)c2ccc(Cl)cc2)c1	5.6µM*	-3	.	.	-28%	3%
CCOc1ccc(OCCC(=O)OCC(=O)NC2CCCCC2)cc1	-3%	-6	4%	-1%	7%	0%
COc1ccc(NC(=O)C(C)n2nc(C)c3c(C)n(-c4ccccc4)nc3c2=O)cc1Cl (centres undefined)	.	.	.	.	.	1%

Bioassay records: PubChem, National Center for Advancing Translational Sciences (NCATS)
